Myeloid diff 2 – promotes myeloid progenitor differentiation. ER-HoxA9 myeloid progenitors, lysozyme-GFP differentiation, flow cytometry. calls only at 10 µM. 1% of 360,000 active;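 active = normalized GFP-positive differentiation at or above the plate's own cutoff, the solvent-only control mean plus 3 SD; inconclusive = no clear call, values can overlap the other calls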;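 note: cells exposed to compound for four days before flow analysis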
IDE cell inh – inhibits human insulin-degrading enzyme in HEK cells; FAbetaB cleavage, fluorescence polarization; inhibition, % at 5.59 µM; 0.41% of 320,000 active;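 active = percent inhibition above the average of all tested compounds plus 3 SD, set per screening campaign, cut at about 16% in these data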;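 note: IDE supplied by intact live HEK cells; FP after avidin binding of uncleaved biotin substrate so inhibition keeps polarization high; 0% = DMSO wells and 100% = 60 µM reference IDE inhibitor Ii1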
CRFR2-BP antag – blocks CRF-induced signaling of the CRF-BP/CRF-R2 complex; 0.59% of 350,000 active; HEK293 CRF-R2/CRF-BP, CRF-induced calcium fluorescence; inhibition, % at 11.8 µM; AID 588475;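 active = inhibition of the ligand-induced calcium signal above about 50% at the single tested concentration, limit read from the data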
IDE act – boosts human insulin-degrading enzyme activity in HEK cells. P14735. FAbeta-B cleavage, fluorescence polarization; 0% vehicle, 100% cell-free pure enzyme wells. activation, % at 5.96 µM. 0.073% of 340,000 active. AID 493087;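 active = activation above the mean of all tested compounds plus 3 SD, set per screening campaign, cut at about 17% in these data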
TPT1 inh – blocks Candida albicans tRNA 2'-phosphotransferase. recombinant caTPT1, FP RNA substrate dephosphorylation. inhibition, % at 5 µM. 0.81% of 300,000 active. AID 1962;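 active = inhibition above the mean of all tested compounds plus 3 SD, set per screening campaign, cut at about 24% in these data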;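 note: plate controls were DMSO alone for no effect and ferristatin control at 100 nM for full effect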
CRFR2-BP ag – agonists of human CRF-binding protein/CRF-R2 receptor complex. HEK293 CRF-R2/CRF-BP, calcium dye fluorescence (FLIPR); percent of saturating CRF peptide response. 0.46% of 350,000 active. activation, % at 13.2 µM;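 active = activation of at least 50%, plus an integration ratio under a set limit after plate pattern correction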;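 note: plate controls were neutral control wells without compound for no effect and CRF at EC100 for full effect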
* = called active by the depositor; i = inactive; ? = inconclusive; · = not tested or not shown; + = active, no number. This is a sample that favours compounds with a hit; in the whole collection about 2.6% have one here.

SMILES | Myeloid diff 2 | IDE cell inh | CRFR2-BP antag | IDE act | TPT1 inh | CRFR2-BP ag
COc1ccc(/C=N/NC(=O)c2ccccc2NC(=O)c2ccco2)c(OC)c1 | i | 8.5 | 111.1* | 2.7 | 0.5 | -3.0
NS(=O)(=O)c1ccc(NC2(C(=O)O)CCCC2)cc1 | + | -0.5 | 5.0 | -1.2 | -3.0 | -0.1
CCN1C(=O)/C(=C2/Sc3ccc(OC)cc3N2C)SC1=Nc1ccc(OC)cc1 | i | 0.7 | -5.6 | 0.3 | 2.6 | -0.4
Cn1c(SCC(=O)N2CCCc3ccccc32)nc2cccnc21 | i | -5.8 | 55.7* | 0.8 | 0.6 | -4.3
Cc1ccc2[nH]c(=O)c3cc(C(=O)N(C)C4CCCCC4)sc3c2c1 | ? | 2.0 | -39.8 | 6.8 | -0.3 | 0.6
Cc1ccccc1C(=O)NNC(=S)NC(=O)c1ccc(Cl)cc1Cl | · | -0.6 | -61.6 | -4.3 | 2.5 | 157.6*
COc1ccc(C(=O)N=c2sc3c(C)ccc(OC)c3n2C)cc1 | + | 0.7 | 8.1 | 0.3 | -0.4 | 0.7
O=C(Nc1ccc(Cl)cn1)c1cccc(S(=O)(=O)N2CCCC2)c1 | i | 4.1 | 58.3* | 2.5 | -2.9 | 0.1
CC1CCN(CC(=O)Nc2ccc(S(=O)(=O)N3C(C)CCCC3C)cc2)CC1 (centres undefined) | i | 4.7 | -15.9 | 1.6 | -1.2 | 0.6
COc1ccc(C2=C/C(=C\c3ccccc3OC(C)=O)C(=O)O2)cc1 | i | -4.5 | -9.4 | -4.4 | 13.4 | 41.0
Cn1c(=O)c(Nc2ccc(Cl)cc2)c2c3c(cccc31)C(=O)c1ccccc1-2 | · | 15.5 | -241.4 | · | -105.7 | 111.0*
COC(=O)c1ccc(COc2cc([N+](=O)[O-])cc3cccnc23)o1 | i | -0.4 | 23.2 | 5.2 | -0.2 | 0.9
COc1ccc(NC(=O)NCCCN2CCc3ccccc3C2)cc1 | i | -1.5 | 52.3* | 8.1 | 2.3 | -1.9
O=C(NCc1cccnc1)C(=O)NCC1OCCCN1S(=O)(=O)c1cc(F)ccc1F (centres undefined) | i | · | -8.0 | · | · | 0.4
CC(=O)c1cccc(Nc2nc3ccccc3n3cnnc23)c1 | i | -1.2 | 115.7* | -0.6 | -1.1 | -1.1
Cc1cc(C)c(-n2c(SCCS(=O)(=O)c3ccc(F)cc3)n[nH]c2=O)c(C)c1 | i | -0.6 | -18.5 | 5.7 | -1.8 | -0.9
CCN(CC)c1ccc(/C=c2\sc3nc4ccccc4n3c2=O)c(O)c1 | + | · | -152.9 | -21.2 | · | 164.6*
COc1ccc(Oc2nc(-c3ccccn3)ncc2OC)cc1 | i | 1.9 | 7.8 | 2.2 | 0.5 | 5.0
C[C@H](CO)N1C[C@H](C)[C@@H](CN(C)CC2CCCCC2)Oc2c(NC(=O)Cc3ccccc3)cccc2C1=O | i | -4.9 | -9.4 | 1.3 | · | -0.3
COc1ccc(/C=C2\CC/C(=C\c3ccc(OC)c(OC)c3)C2=O)cc1OC | i | -4.7 | 26.8 | 1.2 | 2.9 | 4.0
COc1cccc(C(=O)OCC(=O)c2c[nH]c3ccccc23)c1O | i | -3.1 | -10.5 | -0.8 | 0.5 | 5.3
Cc1ccccc1C(=O)Nc1scc(-c2ccc(Br)cc2)c1C(=O)O | i | -0.6 | 67.8* | 2.7 | -0.8 | -1.3
O=C(Cn1c(-c2cscn2)nc2ccccc21)Nc1ccccc1F | i | 4.4 | -12.8 | -4.8 | 0.3 | 0.5
Clc1ccc(CN2CCN(c3ncccn3)CC2)cc1 | i | 1.9 | 8.3 | 0.3 | 0.0 | -0.6
C=CCN(CC=C)C(=O)C(=O)c1ccn(-c2c(C)csc2C(=O)OC)c1 | i | -0.5 | -10.3 | 2.8 | -1.6 | 2.5
SMILES | Myeloid diff 2 | IDE cell inh | CRFR2-BP antag | IDE act | TPT1 inh | CRFR2-BP ag
Fc1cccc(Nc2nc3ccccc3n3cnnc23)c1 | i | -1.5 | -58.0 | 2.5 | -4.7 | -0.6
C=CCn1c(O)c(C2=c3ccccc3=NC2=O)sc1=Nc1ccc(O)cc1 | i | -7.2 | 24.8 | 19.4* | -1.8 | -1.6
Cn1c(CNC(=O)c2ccco2)nnc1SCC(=O)Nc1c(F)cc(F)cc1Br | i | -7.2 | -4.0 | 7.2 | -0.2 | 0.5
Cc1ccc(NC(=O)COC(=O)CN2C(=O)NC3(CCCC3)C2=O)cc1Cl | i | -1.7 | 3.1 | 4.6 | · | 0.5
COc1ccc(-c2cc(NC=O)c3ncc(-c4cccc(C(=O)NCCN(C)C)c4)n3c2)cc1 | + | · | · | · | · | ·
Cc1ccccc1Nc1nc(Cl)c(C=O)s1 | i | -1.0 | -59.2 | 8.0 | 27.1* | 13.5
Cc1ccc(C(=O)/C=C/c2ccc(Br)cc2)o1 | + | -0.6 | -16.4 | -2.3 | -1.6 | 0.2
N#CC(=C(O)CN1CCN(c2ccccc2F)CC1)c1nc(-c2ccccc2)cs1 | i | · | 12.0 | 3.0 | · | -1.6
Cc1ccc(-n2c(SCc3nc4ccccc4[nH]3)nnc2-c2ccncc2)cc1 | i | 3.0 | 16.6 | 2.1 | 0.6 | -0.5
COc1cccc(C(C(=O)NC2CCCC2)N(C(=O)c2ccco2)c2ccc(-n3cnnn3)c(C)c2)c1OC (centres undefined) | i | 8.6 | -0.2 | -1.1 | -5.7 | 1.5
Nc1nsc2ccccc12 | i | -2.6 | -14.8 | -4.0 | 2.2 | -2.9
Cc1nc2ccc(C(=O)N(C)Cc3ccco3)cn2c1N(C)CC1CCCCC1 | i | · | · | · | · | ·
Cc1onc(-c2ccccc2)c1C(=O)NNC(=O)c1ccccc1 | i | -1.6 | 4.0 | -4.6 | · | -0.3
O=C1/C(=C/c2ccc(N3CCOCC3)o2)SC(=Nc2ccccc2)N1CCc1c[nH]c2ccccc12 | + | 11.1 | -1.9 | -50.5 | 148.2* | 24.4
CNc1c2cccc(C)c2nc2c(C(=O)NCCN(C)C)cccc12 | · | · | 4.3 | 0.5 | · | 53.8*
COc1ccccc1C(=O)OCc1c(-c2ccccc2)ncc2ccccc12 | i | -4.8 | -3.2 | 0.1 | · | -2.5
Cc1ccc(C(=O)NNC(=O)CSc2nnc(CNc3ccc(F)cc3)n2C)cc1 | · | -0.4 | · | · | -2.7 | ·
Oc1ccc2ccccc2c1C=NCc1ccccc1 | i | 3.0 | 5.0 | 7.7 | -0.6 | -2.4
O=C(c1ccco1)N1CCN(C(=O)c2cccc3c2C(=O)N(Cc2cccnc2)C3)CC1 | i | 3.0 | 4.2 | 3.5 | -3.6 | 28.2
COc1cccc(C(=O)N2CCCC(c3nc(-c4cccs4)no3)C2)c1 (centres undefined) | i | 7.7 | -35.5 | -0.7 | -3.6 | -3.0
Cc1nn(CCc2nn[nH]n2)c2nc(-c3ccc(C4CCCCC4)cc3)cc(C(F)(F)F)c12 | + | -2.1 | 87.2* | -0.8 | 3.7 | 23.9
Cc1ccc(N2CCN(C(=O)CN3C(=O)c4ccccc4C3=O)CC2)cc1 | i | 0.7 | 55.7* | 5.9 | -3.2 | 0.1
CC(=O)Nc1ccc(S(=O)(=O)N2CCC(NC(C)=O)(c3cccc(F)c3)CC2)cc1 | i | 1.1 | 51.2* | -2.4 | -3.8 | -6.7
Cc1nc(Nc2ccc(S(=O)(=O)N3CCCCC3C)cc2)c2nnn(Cc3ccccc3)c2n1 (centres undefined) | + | 4.6 | -11.3 | 2.2 | -1.2 | 16.7
